# HepG2 viability = counter-screen for TGF-b inhibitors: cytotoxicity in HepG2 cells; AID 588856; 410,000 tested, 0.76% active; Potency, µM (doses to about 46.1 µM), for inactives: top-dose activity change, negative = cytotoxicity, usual class: cytotoxic; HepG2 CAGA-GFP viability, ATP luminescence, 18 h; also: potency is read from the fitted curve at half-maximal effect
#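 CellTiter-Glo luminescence gave cytotoxicity after 18 hours at 37 degrees C. The cells were HepG2 CAGA-GFP in 1% FBS DMEM, stimulated with 500 pg/mL TGF-beta after compound addition. %Activity was normalised to no-cell wells (complete cell-killing) and DMSO (no toxicity), and curves were fitted and classified.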
# D3 ag = activates the human D3 dopamine receptor; max activation, %; D3R DiscoveRx beta-arrestin cells, luminescence, 90 min; AID 652048; 410,000 tested, 0.58% active; P35462; in the data active = max activation above about 30%; also: 0% is about no effect
# Target sequence (P35462 whole entry, looked up): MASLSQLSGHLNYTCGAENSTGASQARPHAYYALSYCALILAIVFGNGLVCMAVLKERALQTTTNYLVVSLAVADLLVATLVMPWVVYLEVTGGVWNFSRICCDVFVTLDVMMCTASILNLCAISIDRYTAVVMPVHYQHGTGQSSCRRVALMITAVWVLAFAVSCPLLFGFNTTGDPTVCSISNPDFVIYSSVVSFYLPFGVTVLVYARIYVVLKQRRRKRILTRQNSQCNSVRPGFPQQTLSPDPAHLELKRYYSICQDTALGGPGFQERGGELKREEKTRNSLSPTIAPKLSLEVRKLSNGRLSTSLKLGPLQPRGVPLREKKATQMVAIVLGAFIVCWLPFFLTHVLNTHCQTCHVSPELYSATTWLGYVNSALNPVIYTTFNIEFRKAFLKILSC
#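 Agonist mode: compounds and dopamine controls were applied to plated cells for 90 min at 37 degrees C after an overnight attachment at 1500 cells/well. Luminescent read-out followed 30 - 60 minutes at room temperature with DiscoveRx detection reagent.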
# TGFb inhibitor = blocks TGF-b signaling. 410,000 tested, 1.2% active. Potency, µM (top dose mostly 46.1 µM), without a hit: at the top dose activity, negative = inhibition, actives largely listed as inhibitors. HepG2 CAGA-GFP TGF-b/SMAD3 reporter, GFP fluorescence, 18 h; TGF-beta stimulated, 500 pg/mL final. AID 588855; also: potency is read from the fitted curve at half-maximal effect; % is scaled to controls: 0 for no effect and ±100 for the full control effect; nearly all actives have a fitted effect of over 65% in size
#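 HEPG2 CAGA-GFP reporter cells (1000/well, DMEM with 1% FBS) received compounds, then recombinant TGF-beta at 500 pg/mL final for 18 hours at 37 degrees C. Per-cell GFP summed per well was normalised to unstimulated and stimulated DMSO controls before curve fitting.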
# D3 antag = antagonists of human D3 dopamine receptor. P35462. D3R cells, DiscoveRx beta-arrestin luminescence, antagonist mode; active compounds read low. max response, negative = inhibition, %. 360,000 tested, 2.5% active. AID 652054; in the data active = max response below about -50%; inconclusive = no clear call, values can overlap the other calls; also: % is scaled to controls: 0 for no effect and ±100 for the full control effect
#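 Cells expressing the human receptor were seeded at 1500 cells/well, incubated overnight at 37 degrees C in 5% CO2, then exposed to library compounds with dopamine controls for 90 minutes at 37 degrees C before luminescent detection.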
# ATXN viability = cell viability loss in ATXN counter-screen | S2 cells (HEK-293 line with an ATXN2-luciferase reporter) viability, CellTiter-Fluor protease fluorescence, 24 h | Potency, µM (highest dose often 56.7 µM), actives largely listed as cytotoxic | 400,000 tested, 0.49% active | AID 651635; also: potency is read from the fitted curve at half-maximal effect; nearly all actives have a fitted effect of over 40% in size
# ATXN2 expr inh = ATXN2 expression inhibition. HEK-293 ATXN2-luciferase reporter, luminescence, 24 h. Potency, µM (highest dose often 57 µM), for the others: top-dose activity change, negative = inhibition, most hits filed as inhibitors. 360,000 tested, 0.72% active. AID 1745845; also: potency is read from the fitted curve at half-maximal effect; % is scaled to controls: 0 for no effect and ±100 for the full control effect; nearly all actives have a fitted effect of over 55% in size
#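 ATXN2-luciferase reporter cells (luciferase flanked by upstream and downstream ATXN2 gene portions) were treated 24 h at 37 °C with compounds at up to 57 uM. SteadyGlo luminescence gave expression; GF-AFC fluorescence gave viability.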
# Numbers without * were called inactive; i = inactive; ? = inconclusive; nt = no result shown; ! = not confirmed by another sample. This is a sample that favours compounds with a hit; in the whole collection about 4.8% have one here. Unless noted, calls follow the shape of the dose curve; as a rule, active = well fitted curve in the direction sought with a large enough effect; inconclusive = small, poorly fitted or top-dose-only effect, or another doubt; inactive = no such curve, though single readings can be large; an effect the other way counts as inactive or inconclusive.
SMILES,HepG2 viability,D3 ag,TGFb inhibitor,D3 antag,ATXN viability,ATXN2 expr inh
Nc1nc(-c2cccnc2)nc(N2CCCCC2)n1,2%,33*,0%,5,i,4%
NC(=O)[C@@H]1CCCN1C(=O)CCN1Cc2ccccc2OC(c2ccccc2F)C1 (stereo not given in full),nt,nt,nt,nt,i,nt
Cc1ccc(Sc2ccc(CO)cc2[N+](=O)[O-])cc1,-39%,-8,0%,?,i,49%
COc1cccc(CN2c3ccc(Br)cc3C(=O)CS2(=O)=O)c1,1%,-9,7.9µM*,8,i,-1%
CCN1C(=O)c2ccccc2S(=O)(=O)c2ccc(C(=O)NCc3ccccc3)cc21,0%,-4,-6%,nt,i,6%
O=S(=O)(c1ccc(Cl)cc1)N1CCN(c2nc(-c3ccccc3)nc3ccccc23)CC1,-3%,nt,11%,nt,nt,nt
CCc1ccc(NC(=O)CN2C(=O)C(c3ccc(Cl)cc3)=NC23CCCCC3)cc1,-14%,6,nt,nt,nt,nt
CCn1c(=O)n(CC)c2cc(N3CCCCC3)c(NC(=O)Nc3ccccc3Cl)cc21,-12%,10,-28%,nt,?,-8%
CN1CCN(c2oc(/C=C/c3ccc(F)cc3)nc2C#N)CC1,-10%,-18,nt,nt,nt,nt
CCCC1=Nc2cc(C(=O)NCc3ccccc3)ccc2Sc2ccccc21,8%,-13,?,nt,nt,nt
CCN1CCN(c2nc3ccccc3n3cnnc23)CC1,36%,-22,25%,-70*,i,nt
O=C(C1CCCN(Cc2cccc(F)c2)C1)N1CCCCC1 (stereo not given),-5%,-8,?,-73*,i,1%
CCOC(=O)c1ccc(NS(=O)(=O)c2ccc3[nH]c4c(c3c2)CCCCC4)cc1,25µM*,-8,?,nt,?,?
CC(=O)Oc1ccc2c(c1)C(=O)CCCCCC(=O)O2,-45%,0,-22%,-70*,i,nt
Cc1cc(C)c(C(=O)N2CCCC(N3CCN(c4cccc(C(F)(F)F)c4)CC3)C2)o1 (stereo not given),-35%,-5,?,-54*,i,?
COc1ccc(OC)c(-n2nnnc2SCC(=O)Nc2ccc(C(=O)N3CCCCC3)cc2)c1,-10%,33*,-27%,6,i,-6%
CN(CC(=O)N1CCN(Cc2ccccc2)CC1)S(=O)(=O)c1ccc(F)cc1,-6%,-9,4%,-59*,i,10%
COc1ccc(COCC(O)CN2CC(C)OC(C)C2)cc1OC (stereo not given),-2%,17,-1%,-154*,i,-3%
CC1=C(/C=C/C(C)=C/C=C/C(C)=C/C=C/C=C(C)/C=C/C=C(C)/C=C/C2=C(C)C[C@@H](O)CC2(C)C)C(C)(C)C[C@H](O)C1,nt,6,nt,nt,nt,nt
COc1ccc(Br)cc1CNC(=O)Cn1nc(C)n2c(cc3cc(F)ccc32)c1=O,0%,4,-1%,nt,i,6%
O=C(N/N=C/c1ccc(O)cc1O)C(=O)N/N=C/c1ccc(O)cc1O,-16%,40*,1%,5,i,-34%
COc1cc(CNC(=O)c2cnn(-c3ncc4c(n3)-c3ccccc3CC4)c2C)cc(OC)c1OC,nt,nt,nt,nt,i,nt
O=C(NCC(c1ccc2c(c1)OCO2)N1CCOCC1)c1cccc(Cl)c1 (stereo not given),-9%,-23,-7%,nt,i,-10%
CCS(=O)(=O)c1ncc(Cl)c(C(=O)Nc2ccccc2)n1,18µM*,-23,10µM*,nt,14µM*,11µM*
Cc1oc(=O)c(NC(=O)c2ccc(Cl)cc2)cc1C(=O)c1ccccc1,-88%,-8,-35%,-80*,i,-15%
SMILES,HepG2 viability,D3 ag,TGFb inhibitor,D3 antag,ATXN viability,ATXN2 expr inh
O=C(O)c1ccc(OCCN2CCCCC2)cc1,nt,nt,nt,nt,i,13%
C#CCN1C=CC(=O)[C@@H](OC(=O)Nc2ccc(Br)cc2)[C@H]1c1ccccc1Br,-33%,-8,13µM*,23,?,?
NNC(=O)c1ccc(CSc2nc3ccccc3[nH]2)cc1,3%,-7,0%,-56*,?,-10%
CC(=O)Nc1ccc(NC(=O)Cc2ccc(-c3ccccc3)cc2)cc1,22%,-4,14%,5,i,nt
Cc1ccc(CNC(=O)C2CCCN(Cc3nc(-c4cccc(C)c4)oc3C)C2)cc1 (stereo not given),16µM*,-19,?,nt,nt,nt
N=c1c2c(-c3ccccc3)c(-c3ccccc3)n(Cc3ccccc3)c2ncn1CCO,-53%,-1,?,15,8.9µM*,?
CC(=O)SC[C@@H](C)C(=O)N1CCC[C@H]1C(=O)N[C@@H](Cc1ccccc1)C(=O)O,nt,-14,nt,nt,i,-30%
COCCNCCCOc1ccc(Cl)cc1Br,-19%,-4,-7%,-78*,i,nt
O=C(c1ccc(CSc2nc3ccncc3[nH]2)cc1)N1CCCCCC1,-38%,7,-16%,9,i,?
Cc1cccc(NC(=S)NC2CC3CCCC(C2)N3Cc2ccco2)c1 (stereo not given),-39%,-21,0%,-61*,i,10%
Cc1noc2nc(C(=O)O)nc(N3CCCCC3)c12,-2%,-3,6%,nt,i,-2%
CCN1CCC(O)(/C=C/c2ccc(C(C)C)cc2)C(C(=O)/C=C/c2ccc(C(C)C)cc2)C1 (stereo not given),13µM*,-9,8.9µM*,-66*,nt,?
COc1ccc(OC)c(C(C)NC(=O)Cn2c(=O)cc(C)c3c(C)nn(-c4ccc(C)cc4)c32)c1 (stereo not given),-2%,-9,-12%,nt,nt,nt
COc1ccccc1C=C1SC(=S)NC1=O,-26%,4,10%,0,i,19%
O=C(Nc1ccc(N2CCOCC2)c(Cl)c1)c1c(F)c(F)c(F)c(F)c1F,0%,3,-4%,0,i,13µM*
CCCCCCCCN1[C@@H](CC(=O)O)c2cc(C(F)(F)F)ccc2S1(=O)=O,-39%,13,11µM*,5,i,-12%
CCCCCCCCN1[C@@H](CC(=O)OC)c2cc(F)ccc2S1(=O)=O,-5%,2,?,16,i,-8%

# Screens as filed in PubChem BioAssay.
